This is one part of a sample in which hits are shown more often than they occur.
IL1B secr inh – qHTS for Inhibitors of Inflammasome Signaling: IL-1-beta AlphaLISA Primary Screen; actives 4.7% (n = 360,000); activity change, % at 57.5 µM; THP-1 LPS/ATP IL-1B secretion, AlphaLISA, 16 h; hits give low values; in the data active means activity change below about -50%; inconclusive means mostly about -30% to -49%
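Secreted IL-1B measured by AlphaLISA bead assay after 16 h compound exposure of THP-1 cells; compounds (final up to 57.5 uM) added 1 h before LPS (250 ng/mL) and ATP (1.25 mM) stimulation; lower signal means less secretion.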
12-LOX inh – Primary qHTS assay for inhibitors of human arachidonate 12S-lipoxygenase (ALOX12): Round 2; Polyunsaturated fatty acid lipoxygenase ALOX12 (Homo sapiens), P18054; purified 12hLO, xylenol orange hydroperoxide absorbance; Potency, µM (titrated, usually from 108 µM), for the others: top-dose activity change, negative = inhibition, actives largely listed as inhibitors; actives 1.1% (n = 580,000); further: potency means the concentration at half of the fitted maximal effect
Target sequence (P18054 whole entry, looked up): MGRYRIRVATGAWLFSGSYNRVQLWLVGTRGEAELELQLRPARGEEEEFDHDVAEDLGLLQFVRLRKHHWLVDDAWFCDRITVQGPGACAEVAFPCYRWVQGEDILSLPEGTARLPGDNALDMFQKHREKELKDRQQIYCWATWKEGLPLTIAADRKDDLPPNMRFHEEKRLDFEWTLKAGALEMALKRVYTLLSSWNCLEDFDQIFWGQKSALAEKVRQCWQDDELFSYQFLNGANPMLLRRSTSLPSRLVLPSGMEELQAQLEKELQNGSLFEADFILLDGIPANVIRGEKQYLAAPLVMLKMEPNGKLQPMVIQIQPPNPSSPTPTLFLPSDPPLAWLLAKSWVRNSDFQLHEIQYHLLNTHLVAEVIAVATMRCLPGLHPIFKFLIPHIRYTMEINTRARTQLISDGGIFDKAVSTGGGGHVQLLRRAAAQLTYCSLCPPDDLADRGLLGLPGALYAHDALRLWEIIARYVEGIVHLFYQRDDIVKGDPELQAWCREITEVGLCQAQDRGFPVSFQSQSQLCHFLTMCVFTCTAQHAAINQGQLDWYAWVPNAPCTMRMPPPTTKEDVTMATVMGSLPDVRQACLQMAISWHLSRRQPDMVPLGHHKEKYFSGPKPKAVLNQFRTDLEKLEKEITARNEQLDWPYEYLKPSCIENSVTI
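Purified human 12hLO (150 nM final) in 25 mM Hepes, 0.01% Triton X-100, pH 7.0 was preincubated 15 min at room temperature with compound. Then 40 uM arachidonic acid was added, 30 min. Hydroperoxide was read by Fe-XO absorbance ratio 573/405 nm.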
DT40 TDP1 no CPT – qHTS for Inhibitors of human tyrosyl-DNA phosphodiesterase 1 (TDP1): qHTS in cells in absence of CPT; DT40 Tdp1-/- hTDP1 cells, no CPT, ATP luminescence, 48 h; Potency, µM (highest dose often 46.2 µM), for the others: at the top dose activity change, negative = growth inhibition, most hits filed as inhibitors; actives 15% (n = 420,000); further: potency means the concentration at half of the fitted maximal effect; nearly all actives have a fitted effect of over 55% in size
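Chicken DT40 Tdp1-/- cells complemented with human TDP1, screened without camptothecin (DMSO vehicle only), 400 cells/well. Compounds pin-transferred, cells incubated at 37 °C for at least 48 hr. Growth read as ATP-dependent luminescence (CellTiter-Glo, 30 min at RT).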
HT1080NT lethal – qHTS for induction of synthetic lethality in tumor cells producing 2HG: qHTS for the HT-1080-NT fibrosarcoma cell line. HT-1080-NT fibrosarcoma viability, CellTiter-Glo ATP luminescence, 48 h. Potency, µM (highest dose often 46.1 µM), for inactives: top-dose activity, negative = less viability, most hits filed as cytotoxic. actives 1.6% (n = 360,000);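 further: NT is the 2HG producing partner of a matched IDH1 knockdown line; potency means the concentration at half of the fitted maximal effect; 0% = DMSO-treated cells and -100% = media-only wells without cells; nearly all actives have a fitted effect of over 55% in size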
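Fibrosarcoma NT cells, 750 per well in 5% FBS RPMI, were exposed to compound for 48 hours. Viability: CellTiter-Glo luminescence.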
HT1080 IDH1KD tx – qHTS for induction of synthetic lethality in tumor cells producing 2HG: qHTS for the HT-1080-IDH1KD cell line; Potency, µM (series often up to 46.1 µM), for the others: at the highest dose activity, negative = toxicity, most hits filed as cytotoxic; HT-1080 IDH1 knockdown viability, ATP luminescence, 48 h; actives 2% (n = 360,000);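 further: potency means the concentration at half of the fitted maximal effect; 0% = DMSO wells and -100% = cell-free medium wells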
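Assay cells: HT-1080 with IDH1 knockdown, 750 per well, RPMI/5% FBS. Exposure: 48 h at 37 °C following 2 h pre-incubation. Read: CellTiter-Glo luminescence; fitted concentration-response, curve class assigned.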
DT40 TDP1 CPT – qHTS for Inhibitors of human tyrosyl-DNA phosphodiesterase 1 (TDP1): qHTS in cells in presence of CPT; actives 12% (n = 420,000); AID 686979, 2013; chicken DT40 Tdp1-/-;hTDP1 cells + 20 nM CPT, ATP luminescence, 48 h; Potency, µM (highest dose often 46.2 µM), without a hit: at the highest dose activity change, negative = growth inhibition, hits mostly inhibitors; further: potency means the concentration at half of the fitted maximal effect; nearly all actives have a fitted effect of over 55% in size
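Chicken DT40 Tdp1-/- cells stably complemented with human TDP1 were seeded at 400 cells/well in medium containing 20 nM camptothecin, exposed to pin-transferred compounds, and grown at 37 °C for at least 48 hr. Viability was read as ATP luminescence.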
* marks the source's active call; other numbers are inactive results; ? = inconclusive; . = no result shown; [ ] = another dose, or the depositor's remark. Unless noted, the call rests on the fitted dose curve; in most records, active means well fitted curve in the direction sought with a large enough effect; inconclusive means small, poorly fitted or top-dose-only effect, or another doubt; inactive means no such curve, though single readings can be large; an effect the other way counts as inactive or inconclusive. Unless noted, on the % scale 0 is the no-effect control and ±100 the full control effect.

SMILES	IL1B secr inh	12-LOX inh	DT40 TDP1 no CPT	HT1080NT lethal	HT1080 IDH1KD tx	DT40 TDP1 CPT
CCCCCCCCN1C(=O)[C@H](CC(=O)NCCCN2CCCC2=O)C[C@@]2(C(=O)OC)CCCCC=C12	-16	-10%	?	-7%	-6%	?
COc1ccccc1N1CCN(C2=NS(=O)(=O)c3ccccc32)CC1	19	-20%	?	2%	-3%	-26%
COc1ccc(NC(=O)c2ccc3c(c2)c(C)c(C)n3Cc2ccc(F)cc2)cc1	.	0%	4.6µM*	.	.	5.2µM*
O=C(NC1CCCCC1)N[C@H]1CO[C@H]2[C@@H]1OC[C@@H]2n1nnnc1-c1ccc2c(c1)OCO2	.	45µM*	.	.	.	.
Cc1ccccc1C(=O)N(Cc1ccco1)C1CC1	.	19%	.	.	.	.
O=C(Nc1ccc(-c2nc3cccnc3s2)cc1)c1ccc(Br)o1	2	-22%	8.2µM*	19%	-5%	12µM*
Cc1cccc(N2C(=O)CC(Sc3ncn[nH]3)C2=O)c1 (configuration not stated)	18	0%	1.8µM*	13%	18%	1.8µM*
Cc1ccc(/C=N/N2CCN(Cc3ccc(C)cc3)CC2)cc1	2	-108%	-12%	4%	2%	1%
O=C1[C@@H](Oc2ccccc2)[C@@H](c2cnc3ccccc3c2)N1c1ccccc1	-5	15%	15µM*	?	21µM*	21µM*
CCCn1c(=NC(=O)c2ccco2)c(C(=O)OCC)cc2c(=O)n3ccccc3nc21	?	-14%	?	18%	0%	?
Cc1noc(C)c1-c1nc(N(C)C)c2ccccc2n1	.	?	-7%	.	.	-1%
O=C1N=C(N2CCOCC2)S/C1=C/c1cccs1	-22	-21%	-19%	0%[9.24 µM]	1%	-26%
O=C(CN1C(=O)NC2(CCc3ccccc32)C1=O)c1ccc(Br)cc1 (configuration not stated)	-59*	-19%	-26%	-2%	0%	?
COC(=O)c1ccc(/C=C/c2c(-c3ccsc3)oc3ccc(N4CCOCC4)cc23)cc1	37	?	?	2%	0%	18µM*
COc1cccc2cc(C(=O)NCc3ccc(Cl)cc3)c(=N)oc12	-91*	0%	?	13%	13%	23µM*
COc1ccc(C2CC(c3ccccc3)=NN2c2ccc(/C=N/NC(=O)c3ccncc3)cc2)cc1 (configuration not stated)	15	-1%	?	-14%	-21%	?
C=CC[C@@H](CC(=O)N[C@@H](CO)Cc1ccccc1)C(=O)N[C@H](COC(=O)[C@@H](CC=C)Cc1ccc(F)cc1)C(C)(C)C	-8	-3%	-80%	?	-7%	16µM*
CCCCN(CC)Cc1c(C)[nH]c2ccccc2c1=O	-2	21%	3%	15%	16%	2%
C=CCN1C(=O)C(O)(CC(=O)c2ccccc2)c2ccccc21 (configuration not stated)	0	0%	18µM*	14%	11%[9.24 µM]	?

Source: PubChem (National Center for Advancing Translational Sciences (NCATS))
